Results published in PubChem BioAssay (NCATS).
Inconclusive results are not listed. A call without a number means that no potency is given here. Active and inactive are the calls of the source. Calls come from the whole dose curve; as a rule, active = well fitted curve in the direction sought with a large enough effect; inconclusive = small, poorly fitted or top-dose-only effect, or another doubt; inactive = no such curve, though single readings can be large; an effect the other way counts as inactive or inconclusive.

What was measured:
[1] = test system: Nanoluciferase (engineered Oplophorus gracilirostris luciferase); experiment: Primary Nanoluciferase (NLuc) qHTS assay for identification of artifact compounds. (AID 1845222); conditions: NLuc-conditioned medium, Nano-Glo luminescence, 5 min; series mostly up to 54.1 µM
Procedure, shortened: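 Diluted conditioned medium from NLuc-expressing S16 cells treated with compounds for 15 min at room temperature, then Nano-Glo substrate added; luminescence read after 5 min. Percent inhibition versus no-enzyme and DMSO controls fitted to 4-parameter Hill equation.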

[2] = Primary redox qHTS assay for identification of artifact compounds. (AID 1845223); conditions: Amplex Red/HRP redox cycling with DTT, fluorescence; series mostly up to 53.8 µM
Procedure, shortened: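 Redox-cycling detection via DTT (250 uM final) oxidation coupled to Amplex Red (25 uM)/HRP (250 mU/mL) in HBSS. 15 min preincubation plus 30 min after DTT, room temperature. Ex/Em 525/598 nm; 4-parameter Hill fit against DMSO and 10 uM DA3003.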

| SMILES | Potency [1] | Potency [2] |
| --- | --- | --- |
| COCC1OC(OC(C)(C)C2CCC3(C)C=C(C4CCC5C4(C)CC(O)C4OC(C(C)(C)O)CCC45C)CCC3O2)C(NC(C)=O)C(O)C1O (configuration not stated) | inactive | inactive |
| O=C(O)/C=C/c1ccc2occc2c1O[C@@H]1O[C@H](CO)[C@@H](O)[C@H](O)[C@H]1O | inactive | inactive |
| COc1c2cc(c(O)c1OC)CCCCC(O)CCc1ccc(O)c-2c1 (configuration not stated) | inactive | inactive |
| COCCCc1sc(-c2ccccc2)nc1C(=O)Nc1ccccc1-c1nc2cc(CN3CCCC3)cnc2s1 |  | inactive |
| C=CCc1ccc(O[C@@H]2O[C@H](CO)[C@@H](O)[C@H](O)[C@H]2O)c(O[C@@H]2O[C@H](CO)[C@@H](O)[C@H](O)[C@H]2O)c1 |  | inactive |
| CC/C=C/C(O)C(O)C1=C(C)C(=O)C2(O1)C(=O)NC(OC)(C(=O)c1ccccc1)C2O (configuration not stated) | inactive | inactive |
| Oc1ccc2c(-c3c(-c4ccccn4)nn4c3CCC4)ccnc2c1 |  | inactive |
| CC1(C)C(=O)CCC2(C)C1C(O)C=C1COC(=O)C12O (configuration not stated) | inactive | inactive |
| C=C1C(O)C(OC(=O)c2ccccc2)C2C(C)(C(=O)O)CCCC2(C)C1CC/C(C)=C\CO (configuration not stated) | inactive | inactive |
| CC1=C2C(=O)C=C(CO[C@@H]3O[C@H](CO)[C@@H](O)[C@H](O)[C@H]3O)[C@@H]2[C@H]2OC(=O)[C@H](C)[C@@H]2CC1 | inactive | inactive |
| O=C(O)c1ccnc(-c2cc(C(=O)NCCc3ccccc3)ccn2)c1 |  | inactive |
| C=C(C)[C@@H]1CC[C@]2(C(=O)O)CC[C@]3(C)[C@H](CCC4[C@@]5(C)CCC(=O)C(C)(C)C5C(O)C[C@]43C)C12 (some centres not stated) | inactive | inactive |
| C[C@H]1CC[C@H]2[C@@H](C=C[C@@](C)(O)[C@]2(C)C(=O)CCO)C1 | inactive | inactive |
| COc1cnc(-n2cnc(C)n2)c2[nH]cc(C(=O)C(=O)N3CCN(C(=O)c4ccccc4)CC3)c12 | inactive | inactive |
| COc1ccc(O[C@@H]2O[C@H](CO)[C@@H](O)[C@H](O)[C@H]2O)cc1OC | inactive | inactive |
| C[C@]1(O)CC[C@@H]2C(C(=O)O)=CO[C@@H](O[C@@H]3O[C@H](CO)[C@@H](O)[C@H](O)[C@H]3O)[C@@H]21 | inactive | inactive |
| COC(=O)C(CC1CCCC1)c1ccc(S(C)(=O)=O)cc1 (configuration not stated) | inactive | inactive |
| C[C@@H]1C(=O)O[C@H](C)[C@H]1C[C@@H](O)[C@](C)(O)[C@H]1CC[C@@]2(O)C3=CC(=O)[C@@H]4C[C@@H](O)[C@@H](O)C[C@]4(C)C3CC[C@]12C (some centres not stated) | inactive | inactive |
| CCOC(=O)c1ccc(NC2CCCCC2)c(N)c1 | inactive | inactive |
| COC(=O)C1=COC(OC2OC(CO)C(O)C(O)C2O)C2C(C)C(OC(C)=O)C(OC(=O)c3ccccc3)C12 (configuration not stated) | inactive | inactive |
| CC(=O)OC[C@@]12C(=O)C[C@@H](C)[C@]3(C[C@@H](c4ccoc4)OC3=O)[C@H]1CC[C@H](OC(C)=O)[C@]21CO1 | inactive | inactive |
| COc1cc(CO)ccc1O[C@@H]1O[C@H](CO)[C@@H](O)[C@H](O)[C@H]1O | inactive | inactive |
| C=C(C(=O)OC)[C@]12O[C@@](C)(CC[C@@]3(O)/C(=C\C)C(=O)O[C@]3(C)C[C@@H]1OC(=O)C(CO)CN1CCCC1C(=O)O)CC2=O (some centres not stated) | inactive | inactive |
| COC1OC(O)C2(CCC3(O2)C(C)CC2OC(=O)C4(C)CCCC3(C)C24)C1O (configuration not stated) |  | inactive |
| Cc1[nH]c2ccccc2c1CC(=O)N[C@@H](Cc1ccccc1)C(=O)N(C)c1ccccc1 | inactive | inactive |
| COc1cc2c(c(O)c1OC/C=C(\C)CC/C=C(/C)CCC=C(C)C)CN(C(CCC(=O)O)C(=O)O)C2=O (configuration not stated) | inactive | inactive |
